Results taken from PubChem BioAssay (NCATS).
Results filed as inconclusive are left out. Where a call stands in place of a potency, no number is given. A number with no mark means an inactive call. Active and inactive are the calls of the source. Calls come from the whole dose curve; as a rule, active = well fitted cell-killing curve with a large enough effect; inconclusive = small, poorly fitted or top-dose-only effect, or effect the other way; inactive = flat fitted curve, though single readings scatter.

Test system: CASKI
Experiment: Primary qHTS to identify gynecologic anti-cancer compounds using libraries of approved drugs and bioactive compounds (AID 1345084); note: nearly all actives have a fitted effect of over 55% in size
Conditions: Gynecologic cancer cell panel viability, ATPlite luminescence, 48 h; series mostly up to 57.5 µM
How it was run: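 Five-point cytotoxicity, 48 h drug exposure at 37 C, 5% CO2, on cells seeded 16 h beforehand. ATP content read by ATPlite luminescence.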
Potency is the fitted concentration of half-maximal effect.

Row | SMILES | Potency | activity change, negative = cytotoxicity
1 | CC1=CC(=O)[C@@H](O)[C@@]2(C)C1C[C@H]1OC(=O)[C@H](O)[C@@]3(O)[C@@H](C)[C@@H](O)[C@H](O)C2[C@@]13C (stereo partly specified) | inactive | 
2 | CN(Cc1cccc(-c2ccncc2)c1)C(=O)Oc1ccc(-c2ccc(C(N)=O)cc2)cc1 | inactive | 
3 | CN(C(=O)C(c1ccccc1)c1ccccc1)[C@H](CN1CC[C@H](O)C1)c1ccccc1 | inactive | 
4 | C/C=C(\C)C(=O)OC1CC2C(CC=C3CC(OC4CC(OC)C(OC5CC(OC)C(OC6CC(OC)C(OC7CC(OC)C(O)C(C)O7)C(C)O6)C(C)O5)C(C)O4)CCC32C)C2(O)CCC(C(C)=O)C12C (stereo unspecified) |  | -11.1% [at 11.6 µM]
5 | CN=C(NS(=O)(=O)c1ccc(Cl)cc1)N1C[C@H](c2ccccc2)C(c2ccc(Cl)cc2)=N1 | inactive | 
6 | C[C@@H]1O[C@@H](OC2CCC3(C=O)C(CCC4C3CCC3(C)C(C5=CC(=O)OC5)C(O)CC43O)C2)[C@H](O)[C@H](O)[C@H]1O[C@@H]1O[C@H](CO)[C@@H](O)[C@H](O)[C@H]1O (stereo partly specified) | inactive | 
7 | Cc1c(N[C@@H](c2nnc(-c3ccc(C#N)cc3)o2)[C@H](C)O)ccc(C#N)c1Cl | inactive | 
8 | CC12CCC3C(C1)c1c(cc(O)c(C(=O)c4ccccc4)c1OC3(C)C)O2 (stereo unspecified) | inactive | 
9 | CN1C(=O)[C@@H](Cc2c[nH]c3ccccc23)N=C(c2ccccc2F)c2ccccc21 | inactive | 
10 | CCCCCCC1C(=O)O[C@H](C)[C@H](NC(=O)c2cccc(NC=O)c2O)C(=O)O[C@@H](C)[C@@H]1OC(=O)CC(C)C (stereo partly specified) | 1000 nM (active) | 
11 | C=C(C)[C@@]12O[C@@H]1[C@@]1(C)C(=CC2=O)CC[C@@H](OC(C)=O)[C@@H]1C | inactive | 
12 | c1ccc([C@@H]2C[C@H]2NC2CCNCC2)cc1 | inactive | 
13 | CC(C)[C@H]1OC(=O)[C@H](Cc2ccccc2)N(C)C(=O)[C@@H](C(C)C)OC(=O)[C@H](Cc2ccccc2)N(C)C(=O)[C@@H](C(C)C)OC(=O)[C@H](Cc2ccccc2)N(C)C1=O | inactive | 
14 | C=C1C2(C)CC3C(C)(O)C4=CC(=O)OC(C)(C)C4=CCC3(C)C13C(=O)OC(C)C3(O)C2=O (stereo unspecified) | inactive | 
15 | CN(C)[C@@H]1C(=O)C(C(N)=O)=C(O)[C@@]2(O)C(=O)C3=C(O)c4c(O)ccc(Cl)c4[C@@](C)(O)C3C[C@@H]12 (stereo partly specified) | inactive | 
16 | CC(=O)O[C@H]1C[C@]2(O)[C@@H]3CC[C@@H]4C[C@@H](O)CC[C@]4(C)[C@H]3CC[C@]2(C)[C@H]1c1ccc(=O)oc1 | 398 nM (active) | 

Row | SMILES | Potency | activity change, negative = cytotoxicity
17 | CN1CCC2=C(C1)c1ccccc1Cc1ccccc12 | inactive | 
18 | CCOc1ccc(Oc2ccc(OCc3cc(F)ccc3F)cc2)c(N)c1 | inactive | 
19 | CCN1C[C@]2(COC)CC[C@H](O)[C@@]34C5C[C@@H]6[C@@H](OC)C[C@@](OC(C)=O)(C5[C@@H]6OC(C)=O)[C@H]([C@H](OC)C23)[C@@H]14 (stereo partly specified) | inactive | 
20 | CC(C)[C@H](NC(=O)c1nn(Cc2ccc(F)cc2)c2ccccc12)C(N)=O | inactive | 
21 | CCCN(CCC)[C@@H]1CCc2ccc3[nH]c(C#N)cc3c2C1 | inactive | 
22 | Cc1ccc2c(c1)[C@H]1CN(C)CC[C@H]1N2C(=O)CSc1nnnn1-c1ccc(Cl)cc1 | inactive | 
23 | COC1CCCC(C)OC(=O)Cc2cc(O)cc(O)c2C(=O)C1 (stereo unspecified) | inactive | 
24 | C[C@]12CC[C@H](O)C[C@@H]1CC[C@@H]1[C@@H]2CC[C@]2(C)C(=O)CC[C@@H]12 | inactive | 
25 | CC(=O)OC[C@]12[C@H](OC(C)=O)C(=O)[C@@H]3[C@@H](O)[C@@]14O[C@@]3(C)COC(=O)c1cccnc1[C@@H](C)[C@H](C)C(=O)O[C@@H]([C@H](OC(C)=O)[C@@H]2OC(C)=O)[C@]4(C)O | inactive | 
26 | C#C[C@]1(O)CC[C@H]2[C@@H]3CC[C@H]4Cc5nc6nc7ccccc7n6cc5C[C@]4(C)[C@H]3CC[C@@]21C | inactive | 
27 | CN1C(=O)N(c2ccc(C#N)c(C(F)(F)F)c2)C(=O)[C@@]1(CO)c1ccccc1 | inactive | 
28 | CCCCCn1cc(C(=O)Oc2cccc3cccnc23)c2ccccc21 | inactive | 
29 | C[C@]12CC[C@H](O)C[C@@H]1CC[C@@H]1[C@@H]2CC[C@]2(C)[C@@H](C3=CC(=O)OC3)CC[C@]12O | inactive | 
30 | C[C@]12CC[C@H](O)C[C@@]1(O)CC[C@@H]1[C@@H]2CC[C@]2(C)[C@@H](c3ccc(=O)oc3)CC[C@]12O | inactive | 
31 | COC(=O)C12C(=O)C(C)(O)C(=O)C1(C)C(C)=CC1C34CCC(OC3=O)C(C)(C)C4CCC12C (stereo unspecified) | inactive | 
